Assay results: the supplement of paper PMC10849652
Targets with a hit are over-represented here; the source holds about 8,800 in all. About 0.5% of all pairs of compound and target were hits. Unmarked numbers belong to inactive results.

Assays:
Test in all cases: log2 fold change, soluble protein after heating vs DMSO (PISA); higher = thermal stabilisation; K562 lysate, 10 uM; active = over 0.2 and 3.5 SD of the protein, either way, in both replicates (recomputed)
alvocidib = compound: CN1CC[C@H](c2c(O)cc(O)c3c(=O)cc(-c4ccccc4Cl)oc23)[C@H](O)C1 [alvocidib]
In short: (§1)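 The values are log-two fold changes in thermal stability compared with solvent controls and come from duplicates. They were obtained by TMTpro 16plex LC-MS/MS, with channel sums equalised, on the supernatant after 21,000xg for 90 min. That supernatant came from crude K562 extract at 1 mg/mL protein treated with 10 μM compound for 30 min, heated for 3 min across 48°C-58°C, pooled and brought to 0.5% NP-40 at 4°C.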

Tubastatin A = compound: CN1CCc2c(c3ccccc3n2Cc2ccc(C(=O)NO)cc2)C1 [Tubastatin A]
In short: as §1

[1] = compound: CNC(=O)C1=CC=CC=C1NC2=NC(=NC=C2Cl)NC3=C(C=C(C=C3)N4CCOCC4)OC
In short: as §1

defactinib = compound: CNC(=O)c1ccc(Nc2ncc(C(F)(F)F)c(NCc3nccnc3N(C)S(C)(=O)=O)n2)cc1 [defactinib]
In short: as §1

[2] = compound: CNc1nc(-c2ccc3c(N)n[nH]c3c2)cc(N2C[C@@H](C(=O)NC3CCCCC3)CC[C@H]2C)n1
In short: as §1

encorafenib = compound: COC(=O)N[C@@H](C)CNc1nccc(-c2cn(C(C)C)nc2-c2cc(Cl)cc(NS(C)(=O)=O)c2F)n1 [encorafenib]
In short: as §1

[3] = compound: COC(=O)[C@H](CCSC)NC(=O)C1=C(C=C(C=C1)NC[C@H](CS)N)C2=CC=CC=C2
In short: as §1

alisertib = compound: COc1cc(Nc2ncc3c(n2)-c2ccc(Cl)cc2C(c2c(F)cccc2OC)=NC3)ccc1C(=O)O [alisertib]
In short: as §1

[4] = compound: COc1cc2nc(-c3cc(F)ccc3O)nc(N[C@@H]3CNC[C@H]3C(C)(C)O)c2cc1OC
In short: as §1

gefitinib = compound: COc1cc2ncnc(Nc3ccc(F)c(Cl)c3)c2cc1OCCCN1CCOCC1 [gefitinib]
In short: as §1

pictilisib = compound: CS(=O)(=O)N1CCN(Cc2cc3nc(-c4cccc5[nH]ncc45)nc(N4CCOCC4)c3s2)CC1 [pictilisib]
In short: as §1

crizotinib = compound: C[C@@H](Oc1cc(-c2cnn(C3CCNCC3)c2)cnc1N)c1c(Cl)ccc(F)c1Cl [crizotinib]
In short: as §1

[5] = compound: C[C@H](C1=CC=C(C=C1)C(=O)NC2=C3C=CNC3=NC=C2)N
In short: as §1

duvelisib = compound: C[C@H](Nc1ncnc2nc[nH]c12)c1cc2cccc(Cl)c2c(=O)n1-c1ccccc1 [duvelisib]
In short: as §1

gandotinib = compound: Cc1cc(Nc2cc(CN3CCOCC3)c3nc(C)c(Cc4ccc(Cl)cc4F)n3n2)n[nH]1 [gandotinib]
In short: as §1

tozasertib = compound: Cc1cc(Nc2cc(N3CCN(C)CC3)nc(Sc3ccc(NC(=O)C4CC4)cc3)n2)n[nH]1 [tozasertib]
In short: as §1

bafetinib = compound: Cc1ccc(NC(=O)c2ccc(CN3CC[C@H](N(C)C)C3)c(C(F)(F)F)c2)cc1Nc1nccc(-c2cncnc2)n1 [bafetinib]
In short: as §1

[6] = compound: Cc1cccc(CC(=O)N2CCc3c2ccc(-c2cn(C)c4ncnc(N)c24)c3F)n1
In short: as §1

lapatinib = compound: CS(=O)(=O)CCNCc1ccc(-c2ccc3ncnc(Nc4ccc(OCc5cccc(F)c5)c(Cl)c4)c3c2)o1 [lapatinib]
In short: as §1

doramapimod = compound: Cc1ccc(-n2nc(C(C)(C)C)cc2NC(=O)Nc2ccc(OCCN3CCOCC3)c3ccccc23)cc1 [doramapimod]
In short: as §1

Chain of UniProt Q00537 (Q00537 whole entry, looked up): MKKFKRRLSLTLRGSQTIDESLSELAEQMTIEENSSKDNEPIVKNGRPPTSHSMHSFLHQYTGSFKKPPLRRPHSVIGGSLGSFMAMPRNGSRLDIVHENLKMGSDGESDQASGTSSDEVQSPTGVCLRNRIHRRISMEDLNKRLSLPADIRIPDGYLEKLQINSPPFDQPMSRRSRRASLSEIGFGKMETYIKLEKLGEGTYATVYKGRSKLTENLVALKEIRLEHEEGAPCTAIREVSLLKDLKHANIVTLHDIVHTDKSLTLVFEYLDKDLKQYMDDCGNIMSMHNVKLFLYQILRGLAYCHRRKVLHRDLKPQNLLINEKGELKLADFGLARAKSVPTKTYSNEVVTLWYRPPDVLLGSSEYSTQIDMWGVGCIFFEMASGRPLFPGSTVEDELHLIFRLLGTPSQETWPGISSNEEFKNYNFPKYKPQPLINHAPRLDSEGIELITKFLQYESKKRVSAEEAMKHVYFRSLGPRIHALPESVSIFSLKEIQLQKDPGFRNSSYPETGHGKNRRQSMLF
Chain of UniProt Q15834 (Q15834 whole entry, looked up): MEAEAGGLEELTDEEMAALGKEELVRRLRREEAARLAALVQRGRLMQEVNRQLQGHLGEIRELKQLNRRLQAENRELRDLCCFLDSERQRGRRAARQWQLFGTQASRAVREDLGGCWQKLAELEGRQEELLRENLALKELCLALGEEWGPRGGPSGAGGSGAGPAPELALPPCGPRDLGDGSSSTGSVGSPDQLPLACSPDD
Chain of UniProt P30307 (P30307 whole entry, looked up): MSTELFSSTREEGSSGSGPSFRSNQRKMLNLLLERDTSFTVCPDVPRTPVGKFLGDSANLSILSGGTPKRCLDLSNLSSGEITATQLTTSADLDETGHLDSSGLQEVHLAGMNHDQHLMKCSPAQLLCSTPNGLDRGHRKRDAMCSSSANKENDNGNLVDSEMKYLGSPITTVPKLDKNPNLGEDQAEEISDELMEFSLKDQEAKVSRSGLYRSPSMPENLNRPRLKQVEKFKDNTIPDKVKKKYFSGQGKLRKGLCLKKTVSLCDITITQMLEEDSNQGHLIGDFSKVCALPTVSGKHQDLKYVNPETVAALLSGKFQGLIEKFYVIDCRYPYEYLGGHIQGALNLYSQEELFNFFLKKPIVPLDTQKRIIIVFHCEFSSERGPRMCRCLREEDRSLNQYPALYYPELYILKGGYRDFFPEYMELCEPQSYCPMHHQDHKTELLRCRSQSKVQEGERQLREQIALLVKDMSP
Chain of UniProt O94986 (O94986 whole entry, looked up): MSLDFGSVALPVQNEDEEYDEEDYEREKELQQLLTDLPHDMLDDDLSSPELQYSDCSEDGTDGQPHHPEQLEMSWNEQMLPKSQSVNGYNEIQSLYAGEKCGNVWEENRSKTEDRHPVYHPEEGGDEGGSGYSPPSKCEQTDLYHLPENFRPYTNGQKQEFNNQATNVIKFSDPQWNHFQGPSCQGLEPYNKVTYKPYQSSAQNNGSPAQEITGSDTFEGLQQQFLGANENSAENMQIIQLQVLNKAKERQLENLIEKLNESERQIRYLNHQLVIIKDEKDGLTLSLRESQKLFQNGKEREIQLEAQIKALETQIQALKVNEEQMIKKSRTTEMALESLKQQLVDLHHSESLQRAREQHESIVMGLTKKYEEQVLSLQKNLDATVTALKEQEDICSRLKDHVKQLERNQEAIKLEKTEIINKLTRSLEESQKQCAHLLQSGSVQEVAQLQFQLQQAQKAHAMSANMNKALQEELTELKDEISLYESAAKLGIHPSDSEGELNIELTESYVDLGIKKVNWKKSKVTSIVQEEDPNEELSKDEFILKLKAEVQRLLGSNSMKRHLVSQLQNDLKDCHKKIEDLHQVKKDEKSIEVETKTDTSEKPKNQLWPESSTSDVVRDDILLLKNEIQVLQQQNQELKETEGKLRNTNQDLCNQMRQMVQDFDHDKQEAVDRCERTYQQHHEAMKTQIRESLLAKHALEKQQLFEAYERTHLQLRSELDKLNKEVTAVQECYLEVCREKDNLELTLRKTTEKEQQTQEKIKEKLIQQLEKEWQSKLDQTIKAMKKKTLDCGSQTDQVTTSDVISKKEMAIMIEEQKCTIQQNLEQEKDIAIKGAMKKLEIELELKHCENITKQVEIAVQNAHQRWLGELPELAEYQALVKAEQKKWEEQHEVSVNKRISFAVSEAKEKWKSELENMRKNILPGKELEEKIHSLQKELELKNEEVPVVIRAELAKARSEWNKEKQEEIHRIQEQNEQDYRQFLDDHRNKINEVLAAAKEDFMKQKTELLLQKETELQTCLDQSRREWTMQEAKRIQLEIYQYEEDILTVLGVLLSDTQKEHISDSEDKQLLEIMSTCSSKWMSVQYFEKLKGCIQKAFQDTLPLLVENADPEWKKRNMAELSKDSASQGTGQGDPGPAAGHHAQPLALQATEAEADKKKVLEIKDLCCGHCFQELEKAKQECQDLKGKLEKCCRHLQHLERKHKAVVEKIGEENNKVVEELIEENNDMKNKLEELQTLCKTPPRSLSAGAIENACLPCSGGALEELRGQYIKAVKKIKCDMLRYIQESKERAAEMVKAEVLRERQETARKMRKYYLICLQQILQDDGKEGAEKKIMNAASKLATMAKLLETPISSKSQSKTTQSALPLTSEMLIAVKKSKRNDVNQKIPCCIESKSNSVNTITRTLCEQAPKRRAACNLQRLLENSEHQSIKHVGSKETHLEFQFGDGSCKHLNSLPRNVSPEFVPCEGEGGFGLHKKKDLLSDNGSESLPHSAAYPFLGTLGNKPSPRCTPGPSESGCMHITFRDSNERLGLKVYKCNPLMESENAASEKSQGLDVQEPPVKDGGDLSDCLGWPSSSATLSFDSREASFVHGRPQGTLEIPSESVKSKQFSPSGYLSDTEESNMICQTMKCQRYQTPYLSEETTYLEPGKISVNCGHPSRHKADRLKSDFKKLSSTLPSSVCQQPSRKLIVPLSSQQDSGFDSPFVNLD
Chain of UniProt Q86Y37 (Q86Y37 whole entry, looked up): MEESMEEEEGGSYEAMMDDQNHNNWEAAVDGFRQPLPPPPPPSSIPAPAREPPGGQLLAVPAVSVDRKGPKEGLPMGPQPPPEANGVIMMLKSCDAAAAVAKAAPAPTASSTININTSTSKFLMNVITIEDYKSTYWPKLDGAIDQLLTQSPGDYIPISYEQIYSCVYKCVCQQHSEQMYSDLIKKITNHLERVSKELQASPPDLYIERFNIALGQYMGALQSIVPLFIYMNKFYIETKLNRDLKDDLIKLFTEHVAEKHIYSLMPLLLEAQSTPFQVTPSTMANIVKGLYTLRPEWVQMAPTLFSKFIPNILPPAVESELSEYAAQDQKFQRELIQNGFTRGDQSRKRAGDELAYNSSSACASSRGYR
Chain of UniProt Q8IWZ6 (Q8IWZ6 whole entry, looked up): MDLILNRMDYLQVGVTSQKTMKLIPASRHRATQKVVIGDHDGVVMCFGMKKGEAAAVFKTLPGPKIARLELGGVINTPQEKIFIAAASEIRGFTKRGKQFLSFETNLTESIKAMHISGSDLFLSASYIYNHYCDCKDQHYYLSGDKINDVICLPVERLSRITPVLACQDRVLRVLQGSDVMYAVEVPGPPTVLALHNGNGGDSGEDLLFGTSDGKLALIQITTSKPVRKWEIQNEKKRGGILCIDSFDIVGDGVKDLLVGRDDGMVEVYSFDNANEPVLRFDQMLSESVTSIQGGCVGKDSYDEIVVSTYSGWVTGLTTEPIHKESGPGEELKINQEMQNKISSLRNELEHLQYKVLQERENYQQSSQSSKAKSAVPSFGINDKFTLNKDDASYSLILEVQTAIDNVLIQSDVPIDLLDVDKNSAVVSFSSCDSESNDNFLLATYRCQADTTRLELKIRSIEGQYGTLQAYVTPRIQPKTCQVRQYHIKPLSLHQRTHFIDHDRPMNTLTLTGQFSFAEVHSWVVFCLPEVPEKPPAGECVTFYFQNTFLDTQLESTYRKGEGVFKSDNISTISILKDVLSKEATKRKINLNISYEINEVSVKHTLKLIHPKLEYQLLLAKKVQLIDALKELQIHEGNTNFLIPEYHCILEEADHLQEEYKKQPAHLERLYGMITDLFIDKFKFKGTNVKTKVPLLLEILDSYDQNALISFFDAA
Chain of UniProt Q9BV29 (Q9BV29 whole entry, looked up): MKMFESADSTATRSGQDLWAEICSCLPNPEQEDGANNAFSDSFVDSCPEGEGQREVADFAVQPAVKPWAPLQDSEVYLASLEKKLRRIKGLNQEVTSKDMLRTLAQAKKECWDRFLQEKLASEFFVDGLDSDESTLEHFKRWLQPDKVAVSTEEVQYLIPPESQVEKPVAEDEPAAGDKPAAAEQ
Chain of UniProt O15155 (O15155 whole entry, looked up): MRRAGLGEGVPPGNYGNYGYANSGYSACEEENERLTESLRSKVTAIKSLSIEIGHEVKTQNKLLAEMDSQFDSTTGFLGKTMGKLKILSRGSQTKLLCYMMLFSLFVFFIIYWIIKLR
Chain of UniProt Q12983 (Q12983 whole entry, looked up): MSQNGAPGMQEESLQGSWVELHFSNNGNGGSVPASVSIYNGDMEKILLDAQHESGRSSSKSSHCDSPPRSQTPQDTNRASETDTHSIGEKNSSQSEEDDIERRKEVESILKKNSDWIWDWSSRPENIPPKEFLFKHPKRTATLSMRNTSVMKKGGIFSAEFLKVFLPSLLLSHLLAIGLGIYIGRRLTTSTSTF
Chain of UniProt Q13825 (Q13825 whole entry, looked up): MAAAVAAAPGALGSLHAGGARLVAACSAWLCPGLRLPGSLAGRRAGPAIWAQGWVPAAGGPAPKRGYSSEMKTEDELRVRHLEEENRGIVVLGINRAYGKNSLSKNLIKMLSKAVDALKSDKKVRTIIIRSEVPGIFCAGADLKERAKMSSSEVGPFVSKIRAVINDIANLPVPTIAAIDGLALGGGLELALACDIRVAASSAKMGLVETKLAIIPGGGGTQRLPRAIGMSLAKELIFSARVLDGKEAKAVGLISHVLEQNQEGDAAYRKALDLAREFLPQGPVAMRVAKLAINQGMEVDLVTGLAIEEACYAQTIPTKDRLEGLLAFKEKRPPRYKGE

Target	log2 fold change (alvocidib)	log2 fold change (Tubastatin A)	log2 fold change [1]	log2 fold change (defactinib)	log2 fold change [2]	log2 fold change (encorafenib)	log2 fold change [3]	log2 fold change (alisertib)	log2 fold change [4]	log2 fold change (gefitinib)	log2 fold change (pictilisib)	log2 fold change (crizotinib)	log2 fold change [5]	log2 fold change (duvelisib)	log2 fold change (gandotinib)	log2 fold change (tozasertib)	log2 fold change (bafetinib)	log2 fold change [6]	log2 fold change (lapatinib)	log2 fold change (doramapimod)
BRAF (UniProt P15056)	-0.019	-0.071	0.016	0.067	-0.016	0.984 (active)	0.043	-0.021	-0.019	0.045	-0.025	-0.099	-0.086	0.015	0.014	-0.013	0.64 (active)	0.065	–	–
BTK isoform 2 (UniProt Q06187)	-0.037	-0.113	0.307 (active)	0.017	-0.039	-0.033	0.051	-0.012	-0.029	-0.046	-0.041	–	-0.148	0.018	0.101	-0.012	-0.043	0.178	-0.015	0.031
CAMK2G isoform 8 (UniProt Q13555)	0.334 (active)	-0.098	0.223	0.006	0.034	-0.199	-0.007	-0.013	0.144	-0.013	-0.008	-0.177	-0.053	-0.083	0.085	-0.037	0.001	-0.07	-0.013	-0.049
ATF7IP2 (UniProt Q5U623)	-0.197	0.071	-0.065	-0.072	–	–	–	0.003	0.064	0.044	0.05	-0.215	0.05	–	0.027	–	-0.023	-0.155	-0.03	0.073
CCDC85B (UniProt Q15834)	0.016	0.016	0.217	0.183	-0.08	0.255	-0.481	–	-0.508 (active)	–	-0.042	0.006	-0.016	0.081	-0.032	0.248	0.054	0.011	0	0.098
AUH (UniProt Q13825)	0.221	0.147	0.057	-0.169	0.049	0.015	0.023	–	-0.052	–	-0.131	0.012	0.144	0.135	-0.117	0.455 (active)	-0.003	-0.345	0.165	0.023
BBS7 (UniProt Q8IWZ6)	0.027	-0.123	-0.028	-0.212	-0.042	0.024	0.091	0.123	–	-0.016	–	-0.036	0.003	0.039	0.072	0.021	–	-0.119	–	0.151
CDC25C (UniProt P30307)	0.022	-0.09	0.041	0.067	-0.073	0.078	0.14	0.054	0.04	-0.069	-0.025	–	-0.049	-0.021	-0.109	0.03	0.038	0.013	-0.118	-0.003
BET1 (UniProt O15155)	0.07	-0.038	0.033	0.058	0.027	-0.062	-0.214 (active)	-0.023	-0.022	-0.045	-0.034	-0.004	-0.004	0.01	-0.006	0	-0.056	0.03	-0.051	0.03
BNIP3 (UniProt Q12983)	-0.065	-0.058	0.076	–	0.081	0.015	0.018	-0.043	-0.128	0.021	0.049	-0.054	-0.371 (active)	-0.166	0.107	-0.046	0.023	0.14	-0.031	-0.016
CHD9 (UniProt Q3L8U1)	0.027	0.055	-0.064	-0.147	-0.137	–	–	-0.369	–	0.111	–	0.055	1.37 (active)	0.106	-0.111	–	–	-0.27	–	-0.057
CEP152 (UniProt O94986)	-0.077	-0.061	0.019	0.019	0.182	-0.064	0.04	-0.007	–	0.008	-0.013	-0.22	-0.089	-0.017	0.006	-0.114	-0.071	0.058	–	-0.057
CCDC32 isoform 2 (UniProt Q9BV29)	-0.102	-0.033	-0.061	0.095	0.04	0.055	-0.065	-0.098	-0.045	-0.026	0.02	-0.021	-0.195	0.024	0.025	0.062	-0.087	0.085	0.04	0.007
AVEN (UniProt Q9NQS1)	-0.047	-0.154	0.049	-0.097	0.082	0.017	0.016	0.061	–	-0.09	0.022	-0.08	-0.462	0.014	0.262	0.084	-0.097	0.338	–	0.068
CALM2 (UniProt P0DP24)	-0.063	0.018	-0.059	-0.016	0.124	0.03	-0.085	0.011	0.026	-0.13	-0.128	0.027	-0.252	0.086	0.068	0.025	-0.171	0.187	-0.038	-0.064
CACUL1 (UniProt Q86Y37)	0.022	-0.029	-0.027	0.027	-0.04	-0.02	-0.042	–	0.212	–	–	0.037	0.061	0.044	-0.151	0.094	–	0.08	-0.26	0.029
CCNK isoform 4 (UniProt O75909)	-0.094	-0.004	0.01	-0.011	0.009	0.017	-0.035	0.071	0	0.046	0.013	-0.008	-0.213 (active)	0.044	0.161	-0.023	-0.051	0.109	0.001	0.113
CDK17 isoform 2 (UniProt Q00537)	0.599 (active)	-0.015	-0.051	0.139	-0.018	0.099	-0.129	-0.121	–	-0.132	-0.008	0.026	0.096	-0.04	0.042	-0.113	-0.033	-0.359	–	0.15
